IMPase inh: IMPase inhibition in cells. CHO-M1 cells, IP1 accumulation, HTRF TR-FRET ratio. AID 901. 120,000 tested, under 10 active. inhibition (IP1 accumulation), % at 46.1 µM. P97697; active = well fitted curve in the direction sought with a large enough effect in the signal ratio, not every such curve was filed as active; inconclusive = small, poorly fitted or top-dose-only effect, or a change in a side signal; inactive = no such curve, though single readings can be large or run the other way; the % refers to the signal ratio;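 note: cells stimulated with carbachol in lithium chloride buffer; plate controls were DMSO basal wells for no effect and reference inhibitor wells for full effect; higher means more IMPase inhibition seen as more IP1 and lower FRET ratio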
Target sequence (P97697 whole entry, looked up): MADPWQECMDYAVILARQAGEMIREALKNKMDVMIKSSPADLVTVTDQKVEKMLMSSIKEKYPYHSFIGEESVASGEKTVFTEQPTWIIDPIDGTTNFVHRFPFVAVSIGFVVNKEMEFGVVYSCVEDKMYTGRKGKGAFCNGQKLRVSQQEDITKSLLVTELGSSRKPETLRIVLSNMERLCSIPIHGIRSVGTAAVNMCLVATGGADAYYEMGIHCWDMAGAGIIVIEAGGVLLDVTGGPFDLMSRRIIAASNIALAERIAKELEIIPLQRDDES
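Seeded CHO-M1 cells were dosed with compound at up to 46 uM, stimulated with carbachol for 30 min, then lysed in IP-One detection reagents. Higher IP1 lowers the TR-FRET signal.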
IMPase Li cell: IMPase inhibition in cells with lithium potentiation | 0.35% of 210,000 active | CHO-M1 cells, IP1 TR-FRET (IP-One), carbachol + lithium | Potency, µM (highest dose often 59.4 µM), for inactives: at the highest dose activity, negative = IMPase inhibition, hits mostly inhibitors;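 note: IP1 builds up when IMPase is blocked and the TR-FRET signal falls; potency is the fitted concentration of half-maximal effect; plate controls were basal vehicle for no effect and high inhibitor control for full effect; nearly all actives have a fitted effect of over 50% in size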
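CHO-M1, 2000 cells/well, 16–30 h culture; cpd + low Li+, 30 min 37C; lysis with d2-IP1/Eu-anti-IP1 Ab, 10 min RT; TR-FRET 665/620 ratio and 620 channel; AC50 via Hill.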
ALDH1A1 block: blocks purified human ALDH1A1 activity; Purified ALDH1A1, NADH fluorescence, propionaldehyde substrate; Potency, µM (doses to about 75.3 µM), for inactives: at the top dose activity, negative = inhibition, most hits filed as inhibitors; 7.3% of 220,000 active; active = well fitted inhibition curve with a large enough effect, not every such curve was filed as active; inconclusive = small, poorly fitted or top-dose-only effect, or another doubt; inactive = no such curve, though single readings can be large or run the other way;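 note: potency is the fitted concentration of half-maximal effect; plate controls were no enzyme wells and a reference inhibitor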
Target sequence (P00352 whole entry, looked up): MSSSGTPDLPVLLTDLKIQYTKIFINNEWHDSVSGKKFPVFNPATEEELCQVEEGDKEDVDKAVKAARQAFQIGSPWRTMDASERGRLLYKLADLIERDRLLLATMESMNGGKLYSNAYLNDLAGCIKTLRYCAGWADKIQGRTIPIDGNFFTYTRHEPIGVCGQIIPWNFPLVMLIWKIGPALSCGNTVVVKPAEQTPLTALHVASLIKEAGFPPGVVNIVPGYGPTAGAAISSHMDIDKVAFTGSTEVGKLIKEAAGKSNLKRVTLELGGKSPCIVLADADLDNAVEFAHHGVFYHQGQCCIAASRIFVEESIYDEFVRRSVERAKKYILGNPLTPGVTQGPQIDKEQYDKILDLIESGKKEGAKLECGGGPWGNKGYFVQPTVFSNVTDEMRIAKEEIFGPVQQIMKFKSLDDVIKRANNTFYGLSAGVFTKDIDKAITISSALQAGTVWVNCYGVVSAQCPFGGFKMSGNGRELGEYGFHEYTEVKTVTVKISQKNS
NPSR antag: neuropeptide S receptor (human) antagonism, cAMP; CHO-NPSR cells, cAMP TR-FRET, antagonist mode; 1% of 220,000 active; Potency, µM (doses to about 38.3 µM), for inactives: top-dose activity change, negative = inhibition, most hits filed as inhibitors; note: potency is the fitted concentration of half-maximal effect; nearly all actives have a fitted effect of over 50% in size
HPGD block: blocks human HPGD enzyme activity. P15428. purified HPGD, NADH fluorescence kinetic, PGE2 substrate. Potency, µM, without a hit: top-dose activity change, negative = inhibition, usual class: inhibitors. 4.3% of 150,000 active. AID 894; active = well fitted inhibition curve with a large enough effect, not every such curve was filed as active; inconclusive = small, poorly fitted or top-dose-only effect, or another doubt; inactive = no such curve, though single readings can be large or run the other way; note: potency is the fitted concentration of half-maximal effect
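NADH formation kinetics: reaction with 30 uM PGE2 and 1 mM NAD+ (final), 20 nM enzyme, Tris-HCl pH 8 with Tween 20, after 15 min compound preincubation at room temperature. Fluorescence change, last versus first of five reads.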
PNC assembly inh: perinucleolar compartment assembly inhibition; PC3M PTB-GFP, PNC prevalence imaging, 16 h; stronger effect = lower value; activity change (PNC), negative = inhibition, % at 10 µM; 3.1% of 140,000 active; AID 2417;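 active = readout at or below -70, meaning at least 70% loss of cells showing the perinucleolar compartment, a nuclear body marking cancer cells; inconclusive = readout between -30 and a set limit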;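 note: plate controls were DMSO wells for no effect and camptothecin positive control wells for full effect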
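PC3M cells stably expressing PTB-GFP, 750–1000 cells/well, treated 16 h at 37 °C with compound (23 nl of library stock), in duplicate. After paraformaldehyde fixation and Hoechst stain, imaged at 20x; PNC prevalence scored by image analysis.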
* = called active by the depositor; u = inconclusive; x = not tested or not shown; ! = not confirmed by another sample; [ ] = another dose, or the depositor's remark. Compounds with a hit are over-represented: about 11% of the library has one in this group of screens. Unless noted, calls come from the whole dose curve; as a rule, active = well fitted curve in the direction sought with a large enough effect; inconclusive = small, poorly fitted or top-dose-only effect, or another doubt; inactive = no such curve, though single readings can be large; an effect the other way counts as inactive or inconclusive. Unless noted, % is set by controls: 0 for no effect and ±100 for the full control effect.

SMILES | IMPase inh | IMPase Li cell | ALDH1A1 block | NPSR antag | HPGD block | PNC assembly inh
CN(C)c1ccc(C(=C2C=CC(=[N+](C)C)C=C2)c2ccccc2)cc1 | x | -1% | 8.9µM*! | x | u | x
COc1ccc(-n2c(C)nc3cc(C(=O)NCc4ccc5c(c4)OCO5)ccc32)cc1 | x | 0% | 7% | 4% | -19% | -26
CCOC(=O)N1CCN(CCC(=O)Nc2ccc(OC)cc2)CC1 | 14 | 18%[38.3 µM] | -8% | -4%[46.1 µM] | -13% | 37
CCc1nnc(NC(=O)C2CCCN(S(=O)(=O)c3ccccc3)C2)s1 (configuration not stated) | -4 | 25%[38.3 µM] | -5% | -13%[46.1 µM] | -6% | 13
Cc1ccc(C)c(S(=O)(=O)NCc2ccc(C(=O)NCc3ccco3)cc2)c1 | -1 | 7% | u | -15% | -29% | -7
O=C(c1ccc(Cl)c([N+](=O)[O-])c1)N1CCN(c2ccccn2)CC1 | x | 11% | 10µM* | -7% | -4% | 15
Cc1ccc(CNS(=O)(=O)c2ccc3c(c2)OCCO3)cc1 | x | -6% | -1% | 1% | -3% | -101*
Cc1cc(SCC(=O)Nc2cccc(S(N)(=O)=O)c2)c(C)cc1Br | x | 13% | 10% | -9% | x | x
O=C(c1ccco1)N1CCC(n2nnc3ccccc32)CC1 | 12 | 17%[38.3 µM] | 25µM* | 0%[46.1 µM] | -21% | 35
COc1cc(CNCCc2ccccc2)cc(Br)c1OCC(=O)Nc1ccccc1C | x | 15% | -11% | u | x | x
Cc1ccccc1Nc1c(N)c(=O)oc2ccccc12 | u | 7%[38.3 µM] | -4% | -5%[46.1 µM] | 16µM* | u
CC(Oc1ccccc1F)C(=O)Nc1ccc2ccccc2c1 (configuration not stated) | u | 1% | 1% | -15%[46.1 µM] | -21% | -87*
Fc1ccc(-n2c(-c3ccco3)nc3nc4ccccc4nc32)cc1 | -5 | 10%[38.3 µM] | u | -5%[46.1 µM] | u | -15
O=C(Nc1ccc(N2CCCCC2)cc1)c1ccc2c(c1)OCCO2 | 1 | 30%[38.3 µM] | -37% | -14%[46.1 µM] | -18% | 35
CNC(=O)C(Sc1nc(C)nc2c1oc1ccccc12)C(C)=O (configuration not stated) | -25 | 4.5µM* | 13µM* | -7%[46.1 µM] | -24% | -2
CCOC(=O)CSc1nc2cc(C(=O)NCC3CCCO3)ccc2c(=O)n1Cc1ccco1 (configuration not stated) | 7 | 3%[38.3 µM] | u | u | -25% | -88*
COC(=O)c1ccc2c(=O)n(CCCN3CCOCC3)c(=S)[nH]c2c1 | -15 | -6%[38.3 µM] | u | -6%[46.1 µM] | -10% | -7
O=C(NC(=S)Nc1ccc(N2CCOCC2)cc1)c1ccccc1 | x | 11% | u | -3% | x | x
COc1ccc(-n2nnnc2SC(C)C(N)=O)cc1 (configuration not stated) | -9 | -5%[38.3 µM] | -7% | 14%[46.1 µM] | -20% | 2
CC1CCN(C(=O)CSc2nc3[nH]ncc3c(=O)[nH]2)CC1 | -5 | -3% | 11µM* | 22% | -17% | u
O=C(Cn1c(=O)oc2cc(S(=O)(=O)N3CCCC3)ccc21)N1CCc2ccccc2C1 | 4 | 0%[38.3 µM] | 11µM* | 10%[46.1 µM] | -9% | 5
CC(C)(C)c1ccc(S(=O)(=O)/C=C\C#N)cc1 | 20 | 32% | 0.056µM* | x | 2.8µM* | x
Cc1nn(-c2ccccc2)c(Cl)c1/C=N\NC(=O)c1cncc(Br)c1 | 2 | 11% | -13% | -22%[46.1 µM] | -8% | u
CCOC(=O)CCCCC(=O)c1[nH]c(=O)[nH]c1CSc1nc(-c2ccccc2)c(C#N)c(=O)[nH]1 | -18 | 3%[38.3 µM] | 7.9µM* | 0%[46.1 µM] | 20µM* | 45
CC(C)(C)C(=O)NC(=S)N1CCCC1 | x | -11% | 13% | 5% | -5% | 65
SMILES | IMPase inh | IMPase Li cell | ALDH1A1 block | NPSR antag | HPGD block | PNC assembly inh
Cc1c(/C=N\NC(=O)c2csc3ccccc23)cnn1C | 3 | 7%[38.3 µM] | -12% | -11%[46.1 µM] | -3% | 67
O=C(COc1ccc(Cl)cc1)N1CCCC1 | -4 | 6% | 7% | 1% | -10% | 94
CC(C)CC1C(C#N)=C(N)SC(N)=C1C#N | -28 | u | 3.5µM* | 9%[46.1 µM] | 32µM* | u
CC1CCN(c2ccc(S(=O)(=O)NC3=NCCCCC3)cc2[N+](=O)[O-])CC1 | x | 6% | u | -1% | x | x
Cc1cccc(OCCC(=O)Nc2ccc(S(=O)(=O)N3CCCC3)cc2)c1 | -1 | 20%[38.3 µM] | u | -23%[46.1 µM] | -14% | 11
COc1ccc(N(C)S(=O)(=O)c2cccc(C(=O)NCc3ccc4c(c3)OCO4)c2)cc1 | x | 17% | -8% | -15% | x | x
CCN(N=Nc1cccc([N+](=O)[O-])c1)c1cccc([N+](=O)[O-])c1 | -3 | 16%[38.3 µM] | u | u | -17% | 13
CC(=O)N1CCCc2cc(S(=O)(=O)NC(C(=O)NC3CCCCC3)C(C)C)ccc21 (configuration not stated) | x | 0% | 7.1µM* | 5% | -5% | 41
O=C(C1CC1)N1CCc2cc(Br)cc(S(=O)(=O)NCc3ccc4c(c3)OCO4)c21 | 1 | 3%[38.3 µM] | 10µM* | -4%[46.1 µM] | 16% | 4
Cc1scc(C(=O)Nc2ccon2)c1-c1ccccc1 | -3 | 9%[38.3 µM] | 28µM* | -5%[46.1 µM] | -4% | u
O=c1[nH]c2c(s1)C(c1ccccc1)C1C3CCC(C3)C1S2 (configuration not stated) | 12 | 14%[38.3 µM] | 20µM* | -14%[46.1 µM] | u | u
Cc1cc(C)cc(C(=O)N2CCCCCC2)c1 | 4 | -15%[38.3 µM] | 7% | -1%[46.1 µM] | 16µM* | 0
CC(=O)Nc1ccc2nc(NS(=O)(=O)c3ccc(C)cc3)sc2c1 | x | 6% | -1% | 0% | x | x
COCC(C)n1c(C)cc(C(=O)CSc2nnc(N)s2)c1C (configuration not stated) | 2 | 21%[38.3 µM] | 3% | -16%[46.1 µM] | -4% | u
Cc1c(Cl)c([N+](=O)[O-])nn1CCCC(=O)NC1CCCCC1 | x | 1% | -4% | -7% | x | x
O=C1CC(Cc2ccccc2)C(=O)N1CCCn1ccnc1 (configuration not stated) | 1 | 6% | 16µM* | 1%[46.1 µM] | 0% | u
O=C(c1cnn(-c2ccccc2)c1)c1ccccc1O | 0 | 16% | -2% | -2%[46.1 µM] | 13µM* | -29
Cc1nn(Cc2cccc(C(=O)NC(C)c3ccc(C(C)(C)C)cc3)c2)c(C)c1[N+](=O)[O-] (configuration not stated) | 9 | 19%[38.3 µM] | u | -21%[46.1 µM] | -9% | u
Cc1cc(C)n2nc(C(=O)Nc3ccccc3N3CCOCC3)nc2n1 | 5 | 0%[38.3 µM] | 3% | 1%[46.1 µM] | -16% | u
COC(=O)c1ccc(C)c(NS(=O)(=O)c2ccc(C)c([N+](=O)[O-])c2)c1 | -8 | 2%[38.3 µM] | u | -8%[46.1 µM] | -13% | 13
O=C(O)C1CC(=O)N(c2ccc(OCc3c(F)cccc3Cl)cc2)C1 (configuration not stated) | -4 | 6% | 4% | -12%[46.1 µM] | 1.6µM* | -108*
COc1ccc(CCNC(=O)C2CCN(S(=O)(=O)c3ccc(Cl)cc3)CC2)cc1OC | -10 | 6% | -7% | -13%[46.1 µM] | -8% | -100*
O=C1CC(SCCc2nc3ccccc3[nH]2)C(=O)N1c1ccc(Cl)cc1 (configuration not stated) | 1 | 19%[38.3 µM] | u | -13%[46.1 µM] | -5% | 7
